In the supplement of paper PMC11732987, “Enantioselective OTUD7B fragment discovery through chemoproteomics screening and high-throughput optimisation” (Communications Chemistry, 2025):

Experiments:
Assay in all cases: log2 ratio of Biotin-Ahx-Ub-VS probe labelling (fragment/DMSO); higher = less target engagement (more negative = stronger competition), active = hit call of the paper (q ≤ 0.05, log2 ratio ≤ -1)
Conditions in all cases: compound concentration: 200 uM; treatment time: 3 h
USP34 = USP34 (UniProt Q70CQ2)
Chain of USP34 (Q70CQ2 whole entry, the tested form may be a part): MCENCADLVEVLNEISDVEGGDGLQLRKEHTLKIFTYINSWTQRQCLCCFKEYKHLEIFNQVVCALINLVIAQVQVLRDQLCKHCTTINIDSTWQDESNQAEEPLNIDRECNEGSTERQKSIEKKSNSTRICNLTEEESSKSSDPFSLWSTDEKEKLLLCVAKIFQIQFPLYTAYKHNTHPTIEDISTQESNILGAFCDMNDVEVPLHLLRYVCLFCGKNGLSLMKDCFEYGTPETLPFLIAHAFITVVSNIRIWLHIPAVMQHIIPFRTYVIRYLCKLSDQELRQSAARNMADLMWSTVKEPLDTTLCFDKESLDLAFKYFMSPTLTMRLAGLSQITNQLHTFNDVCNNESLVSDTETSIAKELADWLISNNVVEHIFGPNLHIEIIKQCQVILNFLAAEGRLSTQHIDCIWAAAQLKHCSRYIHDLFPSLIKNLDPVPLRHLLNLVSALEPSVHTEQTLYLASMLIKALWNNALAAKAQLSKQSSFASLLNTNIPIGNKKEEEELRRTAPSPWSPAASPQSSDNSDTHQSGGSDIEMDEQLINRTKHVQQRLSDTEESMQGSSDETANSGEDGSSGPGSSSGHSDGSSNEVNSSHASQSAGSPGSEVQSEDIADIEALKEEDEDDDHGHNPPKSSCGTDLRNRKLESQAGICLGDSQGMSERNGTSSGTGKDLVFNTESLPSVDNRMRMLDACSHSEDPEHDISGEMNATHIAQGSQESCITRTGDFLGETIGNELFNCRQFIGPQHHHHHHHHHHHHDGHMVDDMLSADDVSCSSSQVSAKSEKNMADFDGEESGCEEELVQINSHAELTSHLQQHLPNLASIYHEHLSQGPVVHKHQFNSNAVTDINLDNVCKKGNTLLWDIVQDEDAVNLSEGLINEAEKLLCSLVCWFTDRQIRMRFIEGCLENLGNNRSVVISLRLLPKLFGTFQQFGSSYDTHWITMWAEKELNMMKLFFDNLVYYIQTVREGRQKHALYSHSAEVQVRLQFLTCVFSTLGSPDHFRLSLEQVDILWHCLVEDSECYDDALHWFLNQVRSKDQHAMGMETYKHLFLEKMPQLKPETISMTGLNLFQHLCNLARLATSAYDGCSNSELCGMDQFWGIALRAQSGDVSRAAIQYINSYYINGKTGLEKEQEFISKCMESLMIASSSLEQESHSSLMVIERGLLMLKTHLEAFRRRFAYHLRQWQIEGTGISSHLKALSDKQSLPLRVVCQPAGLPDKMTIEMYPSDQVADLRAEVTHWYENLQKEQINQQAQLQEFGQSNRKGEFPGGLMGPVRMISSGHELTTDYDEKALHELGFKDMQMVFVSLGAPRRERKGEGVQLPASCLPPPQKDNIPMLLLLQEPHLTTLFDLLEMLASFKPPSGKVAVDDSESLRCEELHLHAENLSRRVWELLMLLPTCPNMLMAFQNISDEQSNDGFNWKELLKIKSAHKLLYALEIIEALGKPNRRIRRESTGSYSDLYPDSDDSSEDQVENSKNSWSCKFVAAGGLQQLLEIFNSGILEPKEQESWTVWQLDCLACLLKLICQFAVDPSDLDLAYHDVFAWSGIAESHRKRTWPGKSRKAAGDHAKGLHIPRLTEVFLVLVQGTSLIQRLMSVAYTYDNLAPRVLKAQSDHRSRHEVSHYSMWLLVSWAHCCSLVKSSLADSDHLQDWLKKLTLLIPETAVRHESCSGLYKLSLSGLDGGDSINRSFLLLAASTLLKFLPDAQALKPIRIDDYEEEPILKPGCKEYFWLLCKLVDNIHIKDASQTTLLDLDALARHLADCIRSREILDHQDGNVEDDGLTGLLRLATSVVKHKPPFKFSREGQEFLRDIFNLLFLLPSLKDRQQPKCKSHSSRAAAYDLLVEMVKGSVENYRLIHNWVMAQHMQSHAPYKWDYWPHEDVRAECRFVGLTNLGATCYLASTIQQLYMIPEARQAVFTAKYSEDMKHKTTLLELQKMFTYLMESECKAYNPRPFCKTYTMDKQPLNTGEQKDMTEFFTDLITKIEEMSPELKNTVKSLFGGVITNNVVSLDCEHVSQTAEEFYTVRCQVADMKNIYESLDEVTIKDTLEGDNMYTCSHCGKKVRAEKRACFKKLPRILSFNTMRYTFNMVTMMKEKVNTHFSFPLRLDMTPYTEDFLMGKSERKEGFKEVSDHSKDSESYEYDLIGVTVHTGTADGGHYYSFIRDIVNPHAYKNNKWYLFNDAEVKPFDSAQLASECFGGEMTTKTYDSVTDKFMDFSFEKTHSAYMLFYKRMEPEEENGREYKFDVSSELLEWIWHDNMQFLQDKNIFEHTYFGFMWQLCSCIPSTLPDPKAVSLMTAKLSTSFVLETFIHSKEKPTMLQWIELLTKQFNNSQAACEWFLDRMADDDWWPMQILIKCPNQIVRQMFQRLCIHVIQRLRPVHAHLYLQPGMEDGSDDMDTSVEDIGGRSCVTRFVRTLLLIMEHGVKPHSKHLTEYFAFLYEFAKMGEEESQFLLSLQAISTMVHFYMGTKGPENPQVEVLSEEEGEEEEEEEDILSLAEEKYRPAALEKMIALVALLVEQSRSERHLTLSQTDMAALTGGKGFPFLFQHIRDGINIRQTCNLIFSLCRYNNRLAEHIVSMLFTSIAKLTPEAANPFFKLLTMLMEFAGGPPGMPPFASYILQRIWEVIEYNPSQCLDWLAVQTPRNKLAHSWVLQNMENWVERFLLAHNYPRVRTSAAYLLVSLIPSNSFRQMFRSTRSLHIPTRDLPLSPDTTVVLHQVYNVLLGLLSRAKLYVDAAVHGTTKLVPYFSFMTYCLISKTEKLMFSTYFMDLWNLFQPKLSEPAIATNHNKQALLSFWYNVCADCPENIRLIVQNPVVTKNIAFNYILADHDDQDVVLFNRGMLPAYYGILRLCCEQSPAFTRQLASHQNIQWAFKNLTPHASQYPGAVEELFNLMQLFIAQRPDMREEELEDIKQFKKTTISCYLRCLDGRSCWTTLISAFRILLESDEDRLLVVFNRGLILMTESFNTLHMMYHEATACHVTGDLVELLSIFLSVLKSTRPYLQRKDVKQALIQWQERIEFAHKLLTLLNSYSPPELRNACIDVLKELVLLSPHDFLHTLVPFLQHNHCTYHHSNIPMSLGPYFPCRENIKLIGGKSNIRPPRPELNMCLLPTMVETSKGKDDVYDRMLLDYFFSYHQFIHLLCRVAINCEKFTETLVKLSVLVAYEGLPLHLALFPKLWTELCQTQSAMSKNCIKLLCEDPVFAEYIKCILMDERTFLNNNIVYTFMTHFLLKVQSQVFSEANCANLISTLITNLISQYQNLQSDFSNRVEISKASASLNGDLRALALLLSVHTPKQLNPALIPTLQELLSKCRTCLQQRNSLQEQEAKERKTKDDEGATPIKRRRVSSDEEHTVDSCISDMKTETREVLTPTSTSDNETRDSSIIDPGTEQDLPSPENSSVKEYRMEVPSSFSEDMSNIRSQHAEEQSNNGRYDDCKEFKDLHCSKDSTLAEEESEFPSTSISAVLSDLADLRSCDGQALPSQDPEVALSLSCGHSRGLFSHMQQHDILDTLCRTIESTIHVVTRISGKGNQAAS
Method in brief: (§1)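 HEK293T lysate (495 µg per sample, in Tris/CHAPS/IGEPAL buffer with protease inhibitors) was exposed in triplicate for 3 h to fragment at 200 µM or to vehicle, then to Biotin-Ahx-Ub-VS at 0.5 µM final for 1 h. Labelled DUBs were enriched on NeutrAvidin, digested with LysC and trypsin, and analysed by diaPASEF LC-MS/MS. Spectronaut label-free quantities were normalised to the global median, and values are average log2 ratios of fragment over vehicle from an unpaired t-test. Only proteins with ≥2 unique peptides were used.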

USP36 = biological target: T1, USP36 (UniProt Q9P275)
T1 sequence (whole entry): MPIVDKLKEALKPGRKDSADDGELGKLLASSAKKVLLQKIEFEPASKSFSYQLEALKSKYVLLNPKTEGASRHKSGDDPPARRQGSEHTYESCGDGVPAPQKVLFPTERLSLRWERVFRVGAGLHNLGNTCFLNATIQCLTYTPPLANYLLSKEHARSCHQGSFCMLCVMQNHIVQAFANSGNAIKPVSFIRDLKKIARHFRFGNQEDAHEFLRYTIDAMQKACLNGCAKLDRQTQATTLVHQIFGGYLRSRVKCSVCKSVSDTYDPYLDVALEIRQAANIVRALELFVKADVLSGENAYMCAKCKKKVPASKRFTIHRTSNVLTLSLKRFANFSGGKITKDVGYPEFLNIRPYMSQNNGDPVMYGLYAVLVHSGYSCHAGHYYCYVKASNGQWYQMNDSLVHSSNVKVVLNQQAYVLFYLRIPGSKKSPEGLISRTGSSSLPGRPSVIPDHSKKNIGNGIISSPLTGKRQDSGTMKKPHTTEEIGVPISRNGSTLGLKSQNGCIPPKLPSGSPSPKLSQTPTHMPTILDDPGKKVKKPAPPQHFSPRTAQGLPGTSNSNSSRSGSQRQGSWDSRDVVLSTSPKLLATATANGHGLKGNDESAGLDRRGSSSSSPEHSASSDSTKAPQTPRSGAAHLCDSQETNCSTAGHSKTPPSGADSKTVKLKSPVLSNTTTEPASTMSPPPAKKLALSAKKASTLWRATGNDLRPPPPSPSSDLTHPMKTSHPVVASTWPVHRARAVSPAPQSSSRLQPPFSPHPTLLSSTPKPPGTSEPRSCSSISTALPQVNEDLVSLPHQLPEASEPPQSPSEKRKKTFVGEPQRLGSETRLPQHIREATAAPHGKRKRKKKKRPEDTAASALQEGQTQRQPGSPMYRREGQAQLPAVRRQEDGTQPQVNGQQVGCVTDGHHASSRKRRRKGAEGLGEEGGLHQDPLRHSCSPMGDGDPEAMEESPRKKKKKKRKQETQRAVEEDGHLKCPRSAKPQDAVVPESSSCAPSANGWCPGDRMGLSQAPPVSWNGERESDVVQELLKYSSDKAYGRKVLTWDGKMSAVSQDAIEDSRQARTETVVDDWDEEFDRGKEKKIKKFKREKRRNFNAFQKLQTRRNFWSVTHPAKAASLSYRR
Method in brief: as §1

USP38 = biological target: T2, USP38 (UniProt Q8NB14)
T2 sequence (whole entry): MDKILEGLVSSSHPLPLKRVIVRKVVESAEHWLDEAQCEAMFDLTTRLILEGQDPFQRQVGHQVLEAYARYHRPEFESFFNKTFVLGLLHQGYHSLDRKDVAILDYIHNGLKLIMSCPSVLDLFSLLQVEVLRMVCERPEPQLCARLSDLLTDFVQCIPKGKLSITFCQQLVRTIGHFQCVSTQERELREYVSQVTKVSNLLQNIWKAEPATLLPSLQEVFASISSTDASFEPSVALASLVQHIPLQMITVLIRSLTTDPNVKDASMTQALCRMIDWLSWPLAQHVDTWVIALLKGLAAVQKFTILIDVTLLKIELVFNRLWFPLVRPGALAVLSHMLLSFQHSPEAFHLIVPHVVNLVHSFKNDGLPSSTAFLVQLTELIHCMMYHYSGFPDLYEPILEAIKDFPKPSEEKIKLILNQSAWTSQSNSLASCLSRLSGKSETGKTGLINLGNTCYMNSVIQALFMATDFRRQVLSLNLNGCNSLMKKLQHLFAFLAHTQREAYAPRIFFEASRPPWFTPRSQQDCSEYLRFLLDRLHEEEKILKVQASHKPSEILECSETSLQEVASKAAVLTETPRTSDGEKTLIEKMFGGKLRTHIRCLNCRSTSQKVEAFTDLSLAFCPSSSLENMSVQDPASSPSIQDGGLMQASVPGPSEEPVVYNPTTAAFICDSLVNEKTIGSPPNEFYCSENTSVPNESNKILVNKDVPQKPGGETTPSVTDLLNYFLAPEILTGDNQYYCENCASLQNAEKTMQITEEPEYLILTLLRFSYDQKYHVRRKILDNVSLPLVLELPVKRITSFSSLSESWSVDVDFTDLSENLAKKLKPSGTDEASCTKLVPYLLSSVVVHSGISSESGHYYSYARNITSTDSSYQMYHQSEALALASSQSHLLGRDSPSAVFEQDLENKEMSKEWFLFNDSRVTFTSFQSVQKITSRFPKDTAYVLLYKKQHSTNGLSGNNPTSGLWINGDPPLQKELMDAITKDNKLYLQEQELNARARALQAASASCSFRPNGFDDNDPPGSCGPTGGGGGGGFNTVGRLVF
Method in brief: as §1

USP39 = biological target: T3, USP39 (UniProt Q53GS9)
T3 sequence (whole entry): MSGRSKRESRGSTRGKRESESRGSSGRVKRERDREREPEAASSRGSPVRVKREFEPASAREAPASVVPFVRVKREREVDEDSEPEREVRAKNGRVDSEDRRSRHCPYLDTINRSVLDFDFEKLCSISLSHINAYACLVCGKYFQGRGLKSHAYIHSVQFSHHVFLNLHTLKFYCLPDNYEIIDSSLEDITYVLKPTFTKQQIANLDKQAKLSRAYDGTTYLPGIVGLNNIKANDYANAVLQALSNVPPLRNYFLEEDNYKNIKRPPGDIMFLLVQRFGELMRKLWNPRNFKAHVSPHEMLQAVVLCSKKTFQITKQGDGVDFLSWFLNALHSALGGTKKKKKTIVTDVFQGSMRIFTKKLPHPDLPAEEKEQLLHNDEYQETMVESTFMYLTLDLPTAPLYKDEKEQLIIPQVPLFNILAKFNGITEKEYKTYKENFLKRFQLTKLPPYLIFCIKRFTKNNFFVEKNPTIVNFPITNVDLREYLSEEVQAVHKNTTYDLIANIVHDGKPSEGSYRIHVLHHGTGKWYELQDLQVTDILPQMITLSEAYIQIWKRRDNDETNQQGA
Method in brief: as §1

USP4 = biological target: T4, USP4 (UniProt Q13107)
T4 sequence (whole entry): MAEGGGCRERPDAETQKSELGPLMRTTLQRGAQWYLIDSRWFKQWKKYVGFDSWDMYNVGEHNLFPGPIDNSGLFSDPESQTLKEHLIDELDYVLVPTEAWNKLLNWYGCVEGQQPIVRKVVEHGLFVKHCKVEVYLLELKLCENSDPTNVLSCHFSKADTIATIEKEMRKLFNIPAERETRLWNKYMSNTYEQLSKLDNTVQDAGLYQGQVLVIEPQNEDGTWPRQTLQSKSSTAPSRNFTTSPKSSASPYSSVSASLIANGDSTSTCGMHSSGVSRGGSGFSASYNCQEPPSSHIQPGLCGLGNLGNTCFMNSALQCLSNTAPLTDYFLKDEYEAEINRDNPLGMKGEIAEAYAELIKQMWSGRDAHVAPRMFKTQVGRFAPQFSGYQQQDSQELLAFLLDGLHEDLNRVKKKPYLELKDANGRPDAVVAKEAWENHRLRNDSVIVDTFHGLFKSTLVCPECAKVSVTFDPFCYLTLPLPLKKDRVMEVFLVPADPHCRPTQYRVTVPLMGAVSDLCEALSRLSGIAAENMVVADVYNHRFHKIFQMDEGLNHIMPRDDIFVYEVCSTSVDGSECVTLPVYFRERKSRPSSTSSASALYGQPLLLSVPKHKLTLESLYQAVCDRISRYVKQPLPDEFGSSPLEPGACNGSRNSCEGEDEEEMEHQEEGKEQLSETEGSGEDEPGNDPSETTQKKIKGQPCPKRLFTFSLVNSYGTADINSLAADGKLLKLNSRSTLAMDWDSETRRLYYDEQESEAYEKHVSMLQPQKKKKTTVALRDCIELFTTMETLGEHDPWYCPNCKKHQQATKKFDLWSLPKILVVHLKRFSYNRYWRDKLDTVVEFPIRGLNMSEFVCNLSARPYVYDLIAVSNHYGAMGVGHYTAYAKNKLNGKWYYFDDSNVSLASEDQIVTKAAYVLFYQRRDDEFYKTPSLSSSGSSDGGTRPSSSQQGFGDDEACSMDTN
Method in brief: as §1

Measured: log2 ratio of Biotin-Ahx-Ub-VS probe labelling

CN(C)C(=O)c1ccc(NC(=O)CCl)cc1
inactive: USP34 -0.218 | USP36 0.00972 | USP38 -0.0389 | USP39 0.0586 | USP4 -0.323
